Screening data: PubChem, National Center for Advancing Translational Sciences (NCATS)
This is a sample that favours compounds with a hit; in the whole collection about 4.6% have one here.
NTMT1 inh – blocks human N-terminal methyltransferase 1 activity; NTMT1 MTase-Glo SAH luminescence, purified enzyme; Potency, µM (series often up to 114 µM), inactives show top-dose activity change, negative = inhibition, most hits filed as inhibitors; AID 1645870; 59,000 compounds, 2.5% hits;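 note: potency is the fitted concentration of half-maximal effect; plate controls were DMSO vehicle for no effect and no enzyme for full effect; nearly all actives have a fitted effect of over 65% in size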
Target sequence (Q9BV86 whole entry, looked up): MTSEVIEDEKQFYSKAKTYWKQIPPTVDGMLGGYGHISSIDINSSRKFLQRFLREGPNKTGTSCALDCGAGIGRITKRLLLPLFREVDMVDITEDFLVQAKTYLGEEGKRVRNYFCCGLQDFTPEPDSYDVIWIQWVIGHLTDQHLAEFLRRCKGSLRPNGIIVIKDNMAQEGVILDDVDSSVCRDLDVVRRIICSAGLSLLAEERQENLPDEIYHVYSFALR
HTT-AS promoter – activators of huntingtin-antisense promoter activity | Potency, µM (series often up to 57.5 µM), inactives show at the highest dose activity change, positive = activation, usual class: activators | 48,000 compounds, 0.24% hits | HEK293 HTT-AS promoter firefly luciferase reporter, 24 h; response scale: percent change from vehicle, -100% = no light; note: potency is the fitted concentration of half-maximal effect; nearly all actives have a fitted effect of over 55% in size
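Luminescence was read after Dual-Glo reagent and a 10 min room-temperature incubation. Values were normalized to vehicle (0% activity) and zero RLU (-100% activity). Reporter HEK293 cells had been exposed to compounds (up to 57.5 uM final) for 24 h.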
HTT promoter inh – HTT promoter inhibition; HEK293 HTT promoter firefly luciferase reporter, 24 h; Potency, µM (series often up to 57.5 µM), inactives show at the highest dose activity change, negative = inhibition, usual class: inhibitors; 48,000 compounds, 0.93% hits; note: potency is the fitted concentration of half-maximal effect; nearly all actives have a fitted effect of over 50% in size
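HEK293 luciferase promoter-reporter cells (2,500/well) plated 24 h, then compounds added at up to 57.5 uM final for 24 h at 37 °C. Firefly luminescence by Dual-Glo, normalized to vehicle (0%) and zero RLU (-100%).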
GPR32 ag – GPR32 (DRV1) agonism, beta-arrestin recruitment. 48,000 compounds, 2.5% hits. AID 1346428. O75388. CHO-K1 GPR32 beta-arrestin PathHunter luminescence, 90 min; zero percent set by DMSO-only wells. activation, % at 76.9 µM;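 active = activation of at least 60% and not above a set upper limit, about 1 call in 100 departs from these limits; inconclusive = activation of 40% to 60%, or above that upper limit; inactive = activation under 40%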; note: 0% is about no effect
Target sequence (O75388 whole entry, looked up): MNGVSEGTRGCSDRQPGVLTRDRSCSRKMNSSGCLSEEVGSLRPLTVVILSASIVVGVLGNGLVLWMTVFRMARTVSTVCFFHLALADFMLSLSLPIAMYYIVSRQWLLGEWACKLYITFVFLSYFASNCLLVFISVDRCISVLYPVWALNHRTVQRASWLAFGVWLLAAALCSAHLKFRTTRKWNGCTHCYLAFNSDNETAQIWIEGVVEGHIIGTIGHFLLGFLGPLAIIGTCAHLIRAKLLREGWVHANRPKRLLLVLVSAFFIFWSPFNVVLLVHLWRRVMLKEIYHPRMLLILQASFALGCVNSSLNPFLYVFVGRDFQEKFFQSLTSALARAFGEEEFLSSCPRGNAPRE
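Agonism was scored as beta-arrestin recruitment to ProLink-fused GPR32 in stably transfected CHO-K1 cells, giving a chemiluminescent beta-Gal signal; compounds were incubated 90 min at 37 °C.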
Active calls of the source: *; ? = inconclusive; . = not tested or not shown; ! = repeats disagree; [ ] = dose if it differs, or a comment. Unless noted, calls come from the whole dose curve; as a rule, active = well fitted curve in the direction sought with a large enough effect; inconclusive = small, poorly fitted or top-dose-only effect, or another doubt; inactive = no such curve, though single readings can be large; an effect the other way counts as inactive or inconclusive.

SMILES	NTMT1 inh	HTT-AS promoter	HTT promoter inh	GPR32 ag
CCc1ccc(NC(=O)Cn2nnc(C(=O)Nc3cc(C)ccc3OC)c2N)cc1	3%	-13%	-26%	74*
COc1cccc(CNc2ncnc3onc(C)c23)c1	9%	-58%	?	33
O=C(Nc1cccc2nn(-c3ccc(F)cc3)cc12)c1ccccn1	-3%	.	.	.
O=C(Nc1ccc(C(F)(F)F)cc1)c1cc(S(=O)(=O)NC2CCCCC2)ccc1F	4%	-39%	?	3
CN1C/C=C/CCOc2cccc(c2)-c2ccnc(n2)Nc2cccc(c2)C1	40µM*	.	.	.
Fc1ccc(C2CCNC[C@H]2COc2ccc3c(c2)OCO3)cc1 (stereo not given in full)	1%[57.5 µM]	.	.	.
CC(C)c1c2cc(-c3ccnc(NC4CCC(NC5CCOCC5)CC4)n3)ccc2nn1C (stereo not given)	45µM*	.	.	.
Cn1c(NCc2ccccc2F)nc2ccccc21	?	5µM*	70%	14
COc1ccc(-n2ccnc(NCCc3ccc(S(N)(=O)=O)cc3)c2=O)cc1Cl	14%	-24%	-39%	?
CC(C)(Nc1nc(-c2ccccc2C(F)(F)F)nc2ccccc12)c1ccc(-c2cccc(C(F)(F)F)c2)cc1	0%	.	.	.
Fc1ccccc1-c1nc(-c2cccc(-c3nn[nH]n3)c2)no1	-1%	.	.	.
Cc1c(CN2CCC(Nc3ncnc4sc(CC(F)(F)F)cc34)CC2)ccc2c1cc(C#N)n2Cc1cn[nH]c1	4%	.	.	.
COc1ccc(NC(=O)N2CCN3CCCCC3C2)cc1OC (stereo not given)	-6%	-2%	-5%	-2
CCCCCCCCCCCCCCCCCCNC(=O)OC1CCN(C(=O)OC[C@H](COC(=O)N(Cc2cccc[n+]2CC)C(=O)c2ccccc2OC)OC)CC1	50µM*	-39%	?	30
COc1ccc(CN2CCc3nc(N4CCN(c5ccc(F)cc5)CC4)ncc3C2)c(OC)c1OC	1%	-57%	1.6µM*	-6
Cc1[nH]c2ccccc2c1C1(O)C(=O)N(Cc2ccc(Cl)cc2)c2ccccc21 (stereo not given)	2%	-24%	-21%	-28
Cc1ccc(CS(=O)(=O)c2ncc(Cl)c(C(=O)Nc3nc4ccc(C)cc4s3)n2)cc1	12%	-86%	?	70*
CCC(C)NC(=O)C1CCN(C(=O)c2cc3sccc3n2Cc2ccc(Cl)cc2)CC1 (stereo not given)	5%	-54%	8.9µM*	7
CCCc1cc(F)c(S(=O)(=O)N2CCN(S(=O)(=O)c3ccc4c(c3)OCCO4)CC2)cc1F	12%	.	.	.
CCc1ccccc1N1CC(c2nc3ccccc3n2CCOc2ccc(Cl)c(C)c2)CC1=O (stereo not given)	4%	-70%	?	77*
C=C1C(=C/C=C2\CCC[C@]3(C)[C@@H]([C@H](C)/C=C/[C@@H](O)C4CC4)CC[C@@H]23)C[C@@H](O)C[C@@H]1O	-7%[57.5 µM]	-23%	-11%	107*
COc1ccc(Nc2nc3ccccc3nc2NS(=O)(=O)c2ccc(Cl)cc2)cc1OC	-9%	-42%	?	118*
CN(C)c1ccc(-c2nc(-c3ccccn3)no2)cc1[N+](=O)[O-]	?	-54%	?	76*
CC1CCN(c2nc3ccc(C(=O)NCc4ccccc4Cl)cc3s2)CC1	-10%	-81%	0.28µM*	16
Cc1cc2[nH]c(=O)c(=O)[nH]c2cc1S(=O)(=O)N1CCN(c2ccccc2)CC1	-24%	-6%	8%	95*
SMILES	NTMT1 inh	HTT-AS promoter	HTT promoter inh	GPR32 ag
Oc1ccc(Cl)cc1Cc1cc(Cl)ccc1O	?	-94%	?	69*
CC(C)(C)OC(=O)N1CCN(c2cnc(NCc3ccc(-c4ccc(C#N)cc4)o3)cn2)CC1	-3%	.	.	.
Cc1ccc(CN(C(=O)c2ccccc2F)c2ccccn2)o1	?	9%	-1%	-4
CCOC(=O)CSc1nc2ccc(NC(=O)c3ccccc3)cc2s1	0%	-7%	-7%	82*
COc1ccc(CC(=O)Nc2nc(-c3ccc4c(c3)CCN4C(=O)c3ccccc3C)c(C)s2)cc1	12%	.	.	.
CCCc1nn2c(=O)cc(COC(=O)c3cccc(NC(=O)CCc4ccccc4)c3)nc2s1	5%	8%	1%	-6
Clc1cccc(N2CCN(c3ncnc4c3nc3n4CCCCC3)CC2)c1	-3%	-61%	10µM*	32
COc1cc2c(cc1NC(=O)COc1ccc(Br)cc1)oc1ccccc12	1%	?	12%[11.5 µM]	-5
Cn1cc(-c2cc(Oc3cc(F)c(NC(=O)C4(C(=O)Nc5ccccc5)CC4)cc3F)ccn2)cn1	4%	.	.	.
COc1cccc(C(=O)NCCc2nc3ccccc3n2CCOc2ccc(C)cc2)c1	11%	.	.	.
COc1ccc(NC(=O)Nc2nnc(C)s2)cc1	-1%	11µM*	31%	-12
CC(=O)c1ccc(NC(=O)CN2C(=O)c3cccnc3Sc3ccccc32)cc1	4%	17%	26%	4
CCc1cnc2c(c1SC(C(C)=O)C(=O)N(C)C)c(=O)n(C)c(=O)n2C (stereo not given)	25µM*	-6%	-8%	6
O=C(Nc1cccc(OCc2cc(=O)n3c4c(sc3n2)CCCC4)c1)c1ccc(F)cc1	3%	6%	-9%	22
COc1ccc(-c2nc(C)c(CCNC(=O)c3ccccc3Br)s2)cc1OC	-12%	8%	8%	-13
Cc1ccc(NC(=O)Cn2cc(S(=O)(=O)NC(C)C)c(S(=O)(=O)NC(C)C)c2)cc1Cl	5%	-7%	?	69*
Cc1cccc(CCNC(=O)c2c[nH]c3ccc(S(=O)(=O)Nc4ccccc4F)cc3c2=O)c1	2%	-46%	22µM*	11
CCS(=O)(=O)N1CCc2cc(C(=O)NCCc3ccccc3)ccc21	89µM*	?	56%	-8
COc1ccc(C(=O)NCCc2sc(-c3ccc(F)cc3)nc2C)cc1OC	-1%	-10%	?	5
CC(=O)c1c(C)oc2ccc(N(C(=O)Oc3ccccc3)S(=O)(=O)c3ccc(Br)cc3)cc12	.	.	.	-14
COc1ccc(Nc2oc(-c3ccc(COc4cccc(C)c4)o3)nc2C#N)cc1	5%	-22%	-18%	97*
COc1nccc(-c2nc(Nc3ccc(F)c(F)c3)c3ccccc3n2)c1OC	2%	.	.	.
COc1nnc(-c2ccc(N3CCCCC3)c(NC(=O)c3ccccc3Cl)c2)c2ccccc12	?	-87%	11µM*	-5
Cc1ccc(-c2c(C)n3c4c(=O)n(C)c(=O)n(C)c4nc3n2CCO)cc1	?	-43%	2µM*	?
O=C(Nc1ccc(Br)cc1)c1cccc(S(=O)(=O)N2CCc3ccccc32)c1	12%	-57%	25µM*	10
CCN(C(=O)c1cc(S(=O)(=O)N2CCc3ccccc32)cn1C)c1cccc(C)c1	89µM*	-32%	?	-26
CCCNc1nc2c(c(=O)n(C)c(=O)n2C)n1CC(O)COc1ccccc1 (stereo not given)	5%	-12%	-5%	8
Cc1ccc(OCCn2c(CCNC(=O)c3cccc4cc[nH]c34)nc3ccccc32)cc1	14%	.	.	.
